Reference: PubChem BioAssay (Tox21)
Results filed as inconclusive are left out. Calls of active or inactive are those of the source. Unless noted, the call rests on the fitted dose curve.

Tests used:
[1] = Nuclear factor erythroid 2-related factor 2/antioxidant responsive element (Nrf2/ARE) small molecule agonists: qHTS cell viability counter screen in human keratinocytes (AID 1919968; active means well fitted curve in the direction sought with a large enough effect in the repeat runs; an effect the other way counts as inactive or inconclusive; further: nearly all actives have a fitted effect of over 55% in size)
Outline: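 Parallel cytotoxicity read: KeratinoSens HaCaT cells, compound treatment 23 h, viability by CellTiter-Fluor fluorescence 1 h post-reagent.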

[2] = Nuclear factor erythroid 2-related factor 2/antioxidant responsive element (Nrf2/ARE) small molecule agonists: luciferase reporter gene qHTS assay in human keratinocytes (AID 1919969); further: nearly all actives have a fitted effect of over 35% in size
[3] = biological target: Gonadotropin-releasing hormone receptor (Homo sapiens) (UniProt P30968); assay: Human gonadotropin-releasing hormone receptor (GnRHR) small molecule agonists, calcium flux assay in GnRHR-HEK293 cells (AID 1920063); further: nearly all actives have a fitted effect of over 35% in size
Outline: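 Calcium flux, agonist mode, human GnRHR stably integrated in HEK293; dye 1 h at 37 C before compound; Ex/Em=480/540 kinetic read, 3 min; 15 concentrations, triplicate.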

[4] = biological target: KiSS-1 receptor (Homo sapiens) (UniProt Q969F8); assay: Human kisspeptin (KISS1R) small molecule agonists, calcium flux assay in KISS1R-HEK293 cells (AID 1920064; active means well fitted curve in the direction sought with a large enough effect in the repeat runs; an effect the other way counts as inactive or inconclusive)
Outline: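 Triplicate 15-concentration series were applied to dye-loaded human KISS1R HEK293 cells, and agonist-evoked calcium fluorescence was captured for 3 min.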

[5] = G protein-coupled receptor (GPCR) small molecule agonists, calcium flux assay: HEK293 wild type cell line counter screen (AID 1920065)
Outline: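 Non-specific calcium responders were flagged by adding DMSO-dissolved compounds to dye-loaded cells and reading 480/540 nm fluorescence each second for 3 min; ATP served as positive control.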

[6] = p53 small molecule agonists, cell-based qHTS assay with human liver microsomes (AID 1963577);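 further: p53 response element beta-lactamase reporter cells with liver microsomes plus NADPH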
Outline: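 In this qHTS, p53 response-element beta-lactamase cells receive test compound together with a microsome/NADPH activating system (0.5 mg/mL final each) and are incubated 16 h at 37 C before LiveBLAzer fluorescence detection.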

[7] = p53 small molecule agonists, cell-based qHTS assay with rat liver microsomes (AID 1963578)
Outline: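 Agonist mode in p53RE-bla reporter cells, with compounds co-incubated 16 h at 37 C alongside 0.5 mg/mL rat liver microsomes and 0.5 mg/mL NADPH (final), followed by a 2 h LiveBLAzer detection step.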

[8] = p53 small molecule agonists, cell-based qHTS assay with human liver microsomes: qHTS cell viability counter screen (AID 1963579); further: nearly all actives have a fitted effect of over 45% in size
Outline: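 Metabolically activated exposure: compounds, human liver microsomes and NADPH (0.5 mg/mL final apiece) were added to p53RE-bla cells seeded 5 h earlier, left 16 h at 37 C, and then assessed for viability by CellTiter-Glo luminescence.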

[9] = p53 small molecule agonists, cell-based qHTS assay with rat liver microsomes: qHTS cell viability counter screen (AID 1963580); further: nearly all actives have a fitted effect of over 45% in size
Outline: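 Rat liver microsome (0.5 mg/mL final) and NADPH (0.5 mg/mL final) co-incubation with compounds for 16 h at 37 C on HCT-116 p53RE-bla cells; cytotoxicity taken from intracellular ATP luminescence.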

[10] = p53 small molecule agonists, cell-based qHTS assay: qHTS cell viability counter screen (AID 1963581); further: nearly all actives have a fitted effect of over 45% in size
Outline: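 Multiplexed with the reporter read, a CellTiter-Glo step (30 min, room temperature) gauges ATP-based viability of HCT-116 p53RE-bla cells after 16 h compound incubation at 37 C.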

[11] = p53 small molecule agonists, cell-based qHTS assay (AID 1963582; active means well fitted activation curve with a large enough effect in the signal ratio in the repeat runs, not every such curve was filed as active; the % refers to the signal ratio)
Outline: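 Beta-lactamase reporter cells (p53RE-bla) treated with compounds for 16 h at 37 C; FRET substrate, 2 h, room temperature; fluorescence intensity.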

[12] = biological target: 5-hydroxytryptamine receptor 2A (Homo sapiens) (UniProt P28223); assay: 5-hydroxytryptamine receptor 2A (HTR2A) small molecule antagonists, cell-based qHTS assay (AID 1963586); further: nearly all actives have a fitted effect of over 45% in size
Outline: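 CHO cells stably expressing human HTR2A were plated for 18 h at 37 C, then loaded with calcium dye for 1 h. Compounds were preincubated 5 min at room temperature before DOI (4 nM solution) was added. Kinetic fluorescence was read for 3 min.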

[13] = biological target: Muscarinic acetylcholine receptor M1 (Homo sapiens) (UniProt P11229); assay: Cholinergic receptor muscarinic 1 (CHRM1) small molecule antagonists, cell-based qHTS assay (AID 1963588); further: nearly all actives have a fitted effect of over 40% in size
Outline: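 Compounds were tested at 15 concentrations in three independent runs. Dye-loaded CHRM1-CHO cells were exposed 5 min at room temperature before stimulation by acetylcholine added at 50nM. Intracellular calcium was read kinetically on FDSS for 3 min.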

[14] = biological target: Muscarinic acetylcholine receptor M1 (Homo sapiens) (UniProt P11229); assay: Cholinergic receptor muscarinic 1 (CHRM1) small molecule agonists, cell-based qHTS assay (AID 1963589); further: nearly all actives have a fitted effect of over 35% in size
Outline: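 qHTS, 15-point titration, 3 independent runs: compounds pin-transferred onto dye-loaded CHRM1-CHO cells (human M1), calcium fluorescence followed every second to detect agonism.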

[15] = cAMP Responsive Elements (CRE) small molecule agonists, cell-based qHTS assay (AID 1963590)
Outline: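 Quantitative HTS for CRE agonists: HEK 293T CRE-bla cells, overnight plating, 3 h compound incubation at 37 C/5% CO2, then 2 h room-temperature LiveBLAzer B/G FRET substrate loading.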

[16] = cAMP Responsive Elements (CRE) small molecule antagonists, cell-based qHTS assay (AID 1963591; active means well fitted inhibition curve with a large enough effect in the signal ratio in the repeat runs, not every such curve was filed as active; the % refers to the signal ratio)
Outline: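 Fluorescence intensity from cleaved LiveBLAzer B/G substrate (2 h, room temperature) quantified CRE-bla activity in HEK 293T cells exposed 3 h to compound with 0.25 uM final NKH477.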

[17] = biological target: D(2) dopamine receptor (Homo sapiens) (UniProt P14416); assay: Dopamine D2 receptor (DRD2) small molecule agonists, cell-based qHTS assay (AID 1963594); further: nearly all actives have a fitted effect of over 35% in size
Outline: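 cAMP accumulation in DRD2-HEK293 cells measured by HTRF after 1 h detection; compounds added 10 min before NKH477 (200nM […]) forskolin-analogue stimulation, 30 min at room temperature, with Ro20-1724 present at 0.1 mM final.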

[18] = biological target: D(2) dopamine receptor (Homo sapiens) (UniProt P14416); assay: Dopamine D2 receptor (DRD2) small molecule antagonists, cell-based qHTS assay (AID 1963595; active means well fitted inhibition curve with a large enough effect in the signal ratio in the repeat runs, with a control signal flat; the % refers to the signal ratio)
Outline: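 Readout: HTRF cAMP, cAMP-d2 competing with cellular cAMP for anti-cAMP cryptate, read after 1 h. Cells: DRD2-HEK293. Conditions: 0.1 mM Ro20-1724, 12 nM quinpirole, 200 nM NKH477, 30 min RT.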

[19] = biological target: 5-hydroxytryptamine receptor 2A (Homo sapiens) (UniProt P28223); assay: 5-hydroxytryptamine receptor 2A (HTR2A) small molecule agonists, cell-based qHTS assay (AID 1963587); further: nearly all actives have a fitted effect of over 30% in size
Outline: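 Kinetic calcium-flux fluorescence (2 min, 1 sec intervals) after compound addition in agonist mode. HTR2A-CHO cells were cultured 18 h, then dye-loaded 1 h at 37 C.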

[20] = biological target: Beta-2 adrenergic receptor (Homo sapiens) (UniProt P07550); assay: Adrenergic beta2 receptor (ADRB2) small molecule antagonists, cell-based qHTS assay (AID 1963592); further: series mostly up to about 92 µM; nearly all actives have a fitted effect of over 50% in size
Outline: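 Assay format: CHO-ADRB2 cells, 18-20hr seeding at 37C/5% CO2, then compound plus 1nM isoproterenol agonist mix for 0.5hr RT. Homogeneous time-resolved fluorescence cAMP detection after 1hr, expressed as 665/615 nm ratio.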

Measured: Potency

Sequence of Muscarinic acetylcholine receptor M1 (Homo sapiens) (P11229 whole entry, looked up): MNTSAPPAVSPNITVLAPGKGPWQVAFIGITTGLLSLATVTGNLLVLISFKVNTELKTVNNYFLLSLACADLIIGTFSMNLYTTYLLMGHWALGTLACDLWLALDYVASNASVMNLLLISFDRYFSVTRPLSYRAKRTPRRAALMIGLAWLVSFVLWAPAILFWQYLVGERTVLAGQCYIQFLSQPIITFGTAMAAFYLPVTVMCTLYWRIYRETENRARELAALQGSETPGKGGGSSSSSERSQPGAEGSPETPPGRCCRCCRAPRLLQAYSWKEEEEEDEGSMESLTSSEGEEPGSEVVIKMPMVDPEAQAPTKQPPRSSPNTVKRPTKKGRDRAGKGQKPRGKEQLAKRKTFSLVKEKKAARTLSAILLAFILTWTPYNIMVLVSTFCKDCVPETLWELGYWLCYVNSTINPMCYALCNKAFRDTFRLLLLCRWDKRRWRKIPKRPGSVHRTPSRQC
Sequence of Gonadotropin-releasing hormone receptor (Homo sapiens) (P30968 whole entry, looked up): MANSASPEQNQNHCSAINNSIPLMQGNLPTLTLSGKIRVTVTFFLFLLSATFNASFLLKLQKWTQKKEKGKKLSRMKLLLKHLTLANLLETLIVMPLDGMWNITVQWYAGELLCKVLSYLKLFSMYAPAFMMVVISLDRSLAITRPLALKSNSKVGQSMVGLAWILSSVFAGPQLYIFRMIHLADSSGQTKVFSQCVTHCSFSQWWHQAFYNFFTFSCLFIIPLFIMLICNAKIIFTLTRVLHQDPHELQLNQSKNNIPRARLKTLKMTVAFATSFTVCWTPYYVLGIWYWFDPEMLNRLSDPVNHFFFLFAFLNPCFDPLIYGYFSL
Sequence of 5-hydroxytryptamine receptor 2A (Homo sapiens) (P28223 whole entry, looked up): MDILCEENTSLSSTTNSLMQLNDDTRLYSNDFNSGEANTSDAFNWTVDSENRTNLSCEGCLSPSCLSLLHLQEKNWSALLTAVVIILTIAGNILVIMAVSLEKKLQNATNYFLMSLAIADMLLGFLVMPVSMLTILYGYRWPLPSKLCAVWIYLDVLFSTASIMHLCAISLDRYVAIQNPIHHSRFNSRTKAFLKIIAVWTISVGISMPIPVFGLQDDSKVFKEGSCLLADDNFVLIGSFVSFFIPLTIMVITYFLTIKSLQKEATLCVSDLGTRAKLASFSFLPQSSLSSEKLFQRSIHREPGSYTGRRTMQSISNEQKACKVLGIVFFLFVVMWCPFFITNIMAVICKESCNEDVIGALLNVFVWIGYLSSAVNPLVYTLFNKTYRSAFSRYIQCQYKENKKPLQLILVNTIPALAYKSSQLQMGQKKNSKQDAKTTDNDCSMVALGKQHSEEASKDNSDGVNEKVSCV
Sequence of Beta-2 adrenergic receptor (Homo sapiens) (P07550 whole entry, looked up): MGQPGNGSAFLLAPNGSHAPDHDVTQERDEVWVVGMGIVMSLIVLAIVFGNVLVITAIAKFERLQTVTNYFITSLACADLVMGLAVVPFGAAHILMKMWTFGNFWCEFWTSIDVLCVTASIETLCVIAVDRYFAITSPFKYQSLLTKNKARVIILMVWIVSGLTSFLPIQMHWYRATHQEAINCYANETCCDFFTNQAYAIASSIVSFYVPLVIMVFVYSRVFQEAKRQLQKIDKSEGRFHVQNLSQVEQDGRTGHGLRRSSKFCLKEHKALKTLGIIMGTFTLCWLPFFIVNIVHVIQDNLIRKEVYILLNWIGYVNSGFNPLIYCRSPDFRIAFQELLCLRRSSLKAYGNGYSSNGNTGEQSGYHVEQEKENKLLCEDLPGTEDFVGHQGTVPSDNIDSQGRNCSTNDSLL
Sequence of KiSS-1 receptor (Homo sapiens) (Q969F8 whole entry, looked up): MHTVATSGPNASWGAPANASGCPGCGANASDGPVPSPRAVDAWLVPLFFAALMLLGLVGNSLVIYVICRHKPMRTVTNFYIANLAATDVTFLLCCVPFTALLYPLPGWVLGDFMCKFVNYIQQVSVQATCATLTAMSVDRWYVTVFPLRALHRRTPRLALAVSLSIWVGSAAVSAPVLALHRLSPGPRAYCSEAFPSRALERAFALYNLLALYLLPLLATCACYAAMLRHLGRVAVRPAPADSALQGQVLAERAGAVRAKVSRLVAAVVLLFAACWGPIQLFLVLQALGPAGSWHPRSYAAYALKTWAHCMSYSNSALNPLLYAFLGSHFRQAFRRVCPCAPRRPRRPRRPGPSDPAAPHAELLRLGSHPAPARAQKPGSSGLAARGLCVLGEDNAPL
Sequence of D(2) dopamine receptor (Homo sapiens) (P14416 whole entry, looked up): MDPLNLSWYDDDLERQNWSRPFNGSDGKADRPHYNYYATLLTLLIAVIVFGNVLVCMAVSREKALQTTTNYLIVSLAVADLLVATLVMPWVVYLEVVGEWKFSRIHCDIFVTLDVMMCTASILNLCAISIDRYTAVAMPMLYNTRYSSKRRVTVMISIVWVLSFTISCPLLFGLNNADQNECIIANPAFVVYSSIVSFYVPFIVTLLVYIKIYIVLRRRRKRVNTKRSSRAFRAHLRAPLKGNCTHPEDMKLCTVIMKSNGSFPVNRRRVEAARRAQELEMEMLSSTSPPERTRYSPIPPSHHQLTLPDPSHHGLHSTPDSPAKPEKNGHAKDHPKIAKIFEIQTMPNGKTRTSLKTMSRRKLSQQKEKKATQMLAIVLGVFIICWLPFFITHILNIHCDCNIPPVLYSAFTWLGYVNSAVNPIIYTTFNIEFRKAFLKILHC

CC1CC(O)CC(C)(C)C1 (configuration not stated)
inactive: [1] | [2] | [3] | [4] | [5] | [6] | [7] | [8] | [9] | [10] | [11] | [12] | [13] | [14] | [15] | [16] | [17] | [18]

CC(C)CCCC(C)CCCC(C)CCCCC(C)CCCC(C)CCCC(C)C (configuration not stated)
inactive: [1] | [2] | [3] | [4] | [5] | [6] | [7] | [8] | [9] | [10] | [11] | [12] | [19] | [14] | [15] | [16] | [20] | [17] | [18]

COc1cc(S(N)(=O)=O)cc(C(=O)O)c1OC
inactive: [1] | [2] | [3] | [4] | [5] | [6] | [7] | [8] | [9] | [10] | [11] | [12] | [19] | [14] | [15] | [16] | [20] | [18]

Cc1ccc2c(ccc3ccccc32)c1
inactive: [1] | [2] | [3] | [4] | [5] | [6] | [7] | [8] | [9] | [10] | [11] | [12] | [13] | [14] | [15] | [16] | [20] | [17] | [18]

CC(C)N=C=NC(C)C
inactive: [1] | [2] | [3] | [4] | [5] | [6] | [7] | [8] | [9] | [10] | [11] | [12] | [19] | [14] | [20] | [17] | [18]

OCC(CO)N[C@H]1C[C@](O)(CO)[C@@H](O)[C@H](O)[C@H]1O
inactive: [1] | [2] | [3] | [4] | [5] | [6] | [7] | [8] | [9] | [10] | [11] | [12] | [19] | [15] | [16] | [20] | [18]

COC(=O)c1ccc(C)cc1C1=NC(C)(C(C)C)C(=O)N1 (configuration not stated)
inactive: [1] | [2] | [3] | [4] | [5] | [6] | [7] | [8] | [9] | [10] | [11] | [12] | [19] | [14] | [15] | [16] | [20] | [17] | [18]

c1ccc(CCc2ccccc2)cc1
inactive: [1] | [2] | [3] | [4] | [5] | [6] | [7] | [8] | [9] | [10] | [11] | [12] | [13] | [14] | [15] | [16] | [20] | [17]

CC(=O)c1ccccc1O
inactive: [1] | [2] | [3] | [4] | [5] | [6] | [7] | [8] | [9] | [10] | [11] | [12] | [19] | [15] | [16] | [20] | [17]
